# Assay results from PMC7862700, “An all-to-all approach to the identification of sequence-specific readers for epigenetic DNA modifications on cytosine”.
# Columns and labels:
# Assay in all cases: DAPPL (digital affinity profiling via proximity ligation, sequencing); 10 mM Tris-HCl pH 7.5, 50 mM NaCl, 1 mM DTT, 4% glycerol, room temperature, 30 min; GST-TFs on glutathione beads, 16-mer random dsDNA library, 0.1% formaldehyde crosslink after washing; high values mean tight binding
# [1] = target: T1, FLI1 (Homo sapiens, UniProt Q01543 1-452); settings: protein: recombinant; tags: N-terminal GST; dsDNA, one strand shown
# T1 sequence: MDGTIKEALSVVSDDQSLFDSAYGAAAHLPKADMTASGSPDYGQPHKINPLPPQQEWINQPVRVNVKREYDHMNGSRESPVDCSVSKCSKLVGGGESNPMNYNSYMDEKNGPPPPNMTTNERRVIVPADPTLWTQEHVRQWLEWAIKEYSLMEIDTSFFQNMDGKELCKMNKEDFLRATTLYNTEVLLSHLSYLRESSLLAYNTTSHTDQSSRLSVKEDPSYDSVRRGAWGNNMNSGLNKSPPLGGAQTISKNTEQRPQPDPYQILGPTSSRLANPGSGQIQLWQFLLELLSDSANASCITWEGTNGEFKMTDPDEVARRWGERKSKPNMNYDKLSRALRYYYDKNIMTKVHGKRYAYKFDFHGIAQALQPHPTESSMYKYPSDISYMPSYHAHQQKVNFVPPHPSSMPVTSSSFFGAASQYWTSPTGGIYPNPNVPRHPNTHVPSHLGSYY
# In short: (§1)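 Pools of DNA-barcoded human transcription factors, expressed in yeast as GST fusions on glutathione beads and combined with a tag-only sample, were incubated with 200 nmole of a 16-mer random double-stranded DNA library. Incubation took 30 min at room temperature in Tris/NaCl/DTT/glycerol buffer and was followed by washing, 0.1% formaldehyde crosslinking, proximity ligation (BsaI/T4 ligase, 1 h, 37 °C), PCR amplification and sequencing on an Illumina NextSeq500. Binding signal is the ratio of a hexamer's read frequency for a factor to its frequency for the tag-only sample.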
# [2] = target: T2, ELK1 (Homo sapiens, UniProt P19419 1-428); settings: protein: recombinant; tags: N-terminal GST; dsDNA, one strand shown
# T2 sequence: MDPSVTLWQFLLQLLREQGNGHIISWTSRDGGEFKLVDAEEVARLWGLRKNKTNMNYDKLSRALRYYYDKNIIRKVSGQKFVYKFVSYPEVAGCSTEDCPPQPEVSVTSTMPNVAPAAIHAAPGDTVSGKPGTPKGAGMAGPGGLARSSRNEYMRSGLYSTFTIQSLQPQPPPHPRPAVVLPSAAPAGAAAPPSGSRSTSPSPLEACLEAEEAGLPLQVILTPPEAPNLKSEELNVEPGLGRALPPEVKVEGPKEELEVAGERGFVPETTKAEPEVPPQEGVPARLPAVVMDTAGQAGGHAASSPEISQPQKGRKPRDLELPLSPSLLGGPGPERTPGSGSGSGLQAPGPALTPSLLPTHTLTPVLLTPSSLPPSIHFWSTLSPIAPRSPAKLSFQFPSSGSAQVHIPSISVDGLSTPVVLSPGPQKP
# In short: as §1
# [3] = target: T3, GABPA (Homo sapiens, UniProt Q06546 1-454); settings: protein: recombinant; tags: N-terminal GST; dsDNA, one strand shown
# T3 sequence: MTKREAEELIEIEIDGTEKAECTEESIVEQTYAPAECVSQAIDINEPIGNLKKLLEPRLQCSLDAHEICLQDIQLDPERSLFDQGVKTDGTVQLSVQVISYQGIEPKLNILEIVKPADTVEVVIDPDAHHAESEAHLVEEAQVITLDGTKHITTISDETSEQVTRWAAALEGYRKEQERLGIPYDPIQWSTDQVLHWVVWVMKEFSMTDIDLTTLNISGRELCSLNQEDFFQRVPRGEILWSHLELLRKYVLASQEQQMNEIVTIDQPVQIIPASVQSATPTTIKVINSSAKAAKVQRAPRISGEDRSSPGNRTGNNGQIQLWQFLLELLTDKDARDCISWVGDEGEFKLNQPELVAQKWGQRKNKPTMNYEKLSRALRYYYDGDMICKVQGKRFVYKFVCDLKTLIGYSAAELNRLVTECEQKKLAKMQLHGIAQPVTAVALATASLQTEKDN
# In short: as §1
# [4] = target: T4, ERG (Homo sapiens, UniProt P11308 1-479); settings: protein: recombinant; tags: N-terminal GST; dsDNA, one strand shown
# T4 sequence: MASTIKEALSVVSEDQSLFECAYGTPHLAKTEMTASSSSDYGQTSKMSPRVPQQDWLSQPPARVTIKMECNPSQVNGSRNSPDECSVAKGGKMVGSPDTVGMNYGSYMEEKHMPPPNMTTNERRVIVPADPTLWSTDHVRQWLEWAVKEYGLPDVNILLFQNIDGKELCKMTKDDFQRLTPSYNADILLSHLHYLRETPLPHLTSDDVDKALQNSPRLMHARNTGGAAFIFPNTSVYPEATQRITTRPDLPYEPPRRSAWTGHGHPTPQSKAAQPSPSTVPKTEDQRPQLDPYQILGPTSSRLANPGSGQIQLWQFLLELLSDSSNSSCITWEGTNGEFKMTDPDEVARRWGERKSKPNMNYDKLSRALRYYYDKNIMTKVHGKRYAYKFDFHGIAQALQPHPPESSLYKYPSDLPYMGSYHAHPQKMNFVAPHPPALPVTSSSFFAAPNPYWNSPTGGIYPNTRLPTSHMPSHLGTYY
# In short: as §1
# [5] = target: ELF1 (Homo sapiens, UniProt P32519 1-619); settings: protein: recombinant; tags: N-terminal GST; dsDNA, one strand shown
# In short: as §1
# [6] = target: T5, EHF (Homo sapiens, UniProt Q9NZC4 1-300); settings: protein: recombinant; tags: N-terminal GST; dsDNA, one strand shown
# T5 sequence: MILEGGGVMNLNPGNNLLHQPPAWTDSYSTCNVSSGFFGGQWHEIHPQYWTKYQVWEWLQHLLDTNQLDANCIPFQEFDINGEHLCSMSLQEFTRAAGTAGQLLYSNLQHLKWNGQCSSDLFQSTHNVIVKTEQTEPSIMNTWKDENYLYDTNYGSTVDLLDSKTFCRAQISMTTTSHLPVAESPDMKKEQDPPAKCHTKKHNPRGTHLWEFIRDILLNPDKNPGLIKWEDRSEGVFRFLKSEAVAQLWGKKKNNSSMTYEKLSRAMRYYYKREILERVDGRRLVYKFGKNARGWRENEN
# In short: as §1
# [7] = target: SPI1 (Homo sapiens, UniProt P17947 1-270); settings: protein: recombinant; tags: N-terminal GST; dsDNA, one strand shown
# In short: as §1
# [8] = target: SPIB (Homo sapiens, UniProt Q01892 1-262); settings: protein: recombinant; tags: N-terminal GST; dsDNA, one strand shown
# In short: as §1
# [9] = target: T6, ELK3 (Homo sapiens, UniProt P41970 1-407); settings: protein: recombinant; tags: N-terminal GST; dsDNA, one strand shown
# T6 sequence: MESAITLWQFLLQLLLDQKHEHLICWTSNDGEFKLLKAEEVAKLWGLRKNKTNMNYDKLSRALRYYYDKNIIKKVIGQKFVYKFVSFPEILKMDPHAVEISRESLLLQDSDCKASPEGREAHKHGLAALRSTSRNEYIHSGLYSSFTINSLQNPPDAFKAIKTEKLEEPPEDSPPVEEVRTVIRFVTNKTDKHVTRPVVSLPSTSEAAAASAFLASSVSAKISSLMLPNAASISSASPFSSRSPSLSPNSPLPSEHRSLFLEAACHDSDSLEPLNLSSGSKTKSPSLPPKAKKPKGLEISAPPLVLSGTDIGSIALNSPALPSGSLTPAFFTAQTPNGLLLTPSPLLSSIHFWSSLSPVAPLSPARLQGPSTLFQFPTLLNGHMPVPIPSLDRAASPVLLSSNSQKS
# In short: as §1
# [10] = target: T7, FEV (Homo sapiens, UniProt Q99581 1-238); settings: protein: recombinant; tags: N-terminal GST; dsDNA, one strand shown
# T7 sequence: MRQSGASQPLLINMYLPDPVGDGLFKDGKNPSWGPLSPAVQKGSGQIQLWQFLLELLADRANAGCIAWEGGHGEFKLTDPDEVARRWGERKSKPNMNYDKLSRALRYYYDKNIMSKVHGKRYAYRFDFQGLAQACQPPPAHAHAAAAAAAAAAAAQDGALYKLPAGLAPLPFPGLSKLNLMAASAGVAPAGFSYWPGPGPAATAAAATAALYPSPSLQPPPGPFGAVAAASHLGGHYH
# In short: as §1
# [11] = target: ETV5 (Homo sapiens, UniProt P41161 1-510); settings: protein: recombinant; tags: N-terminal GST; dsDNA, one strand shown
# In short: as §1
# [12] = target: HSF1 (Homo sapiens, UniProt Q00613 1-529); settings: protein: recombinant; tags: N-terminal GST; chain copies: 3; dsDNA, one strand shown
# In short: as §1
# [13] = target: T8, SPIC (Homo sapiens, UniProt Q8N5J4 1-248); settings: protein: recombinant; tags: N-terminal GST; dsDNA, one strand shown
# T8 sequence: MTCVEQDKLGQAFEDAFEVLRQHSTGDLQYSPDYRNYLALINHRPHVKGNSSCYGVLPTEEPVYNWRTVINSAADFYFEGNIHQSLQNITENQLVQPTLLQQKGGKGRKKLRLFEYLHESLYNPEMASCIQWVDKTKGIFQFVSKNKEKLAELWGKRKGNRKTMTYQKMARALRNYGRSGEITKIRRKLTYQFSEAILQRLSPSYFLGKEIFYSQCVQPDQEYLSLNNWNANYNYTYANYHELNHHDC
# In short: as §1
# [14] = target: ELF4 (Homo sapiens, UniProt Q99607 1-663); settings: protein: recombinant; tags: N-terminal GST; dsDNA, one strand shown
# In short: as §1
# [15] = target: T9, ELK4 (Homo sapiens, UniProt P28324-2 1-405); settings: protein: recombinant; tags: N-terminal GST; dsDNA, one strand shown
# T9 sequence: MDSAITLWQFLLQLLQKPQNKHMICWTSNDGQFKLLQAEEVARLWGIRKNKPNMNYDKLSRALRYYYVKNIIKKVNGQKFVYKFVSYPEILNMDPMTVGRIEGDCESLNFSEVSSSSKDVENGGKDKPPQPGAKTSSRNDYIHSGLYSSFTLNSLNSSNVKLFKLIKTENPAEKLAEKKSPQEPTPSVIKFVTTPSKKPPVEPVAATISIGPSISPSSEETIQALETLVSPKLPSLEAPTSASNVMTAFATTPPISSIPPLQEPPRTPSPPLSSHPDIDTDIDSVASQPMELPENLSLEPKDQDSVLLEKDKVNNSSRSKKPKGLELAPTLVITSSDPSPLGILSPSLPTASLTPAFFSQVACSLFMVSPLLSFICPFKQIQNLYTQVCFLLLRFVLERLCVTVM
# In short: as §1
# [16] = target: T10, ETV2 (Homo sapiens, UniProt O00321 1-342); settings: protein: recombinant; tags: N-terminal GST; dsDNA, one strand shown
# T10 sequence: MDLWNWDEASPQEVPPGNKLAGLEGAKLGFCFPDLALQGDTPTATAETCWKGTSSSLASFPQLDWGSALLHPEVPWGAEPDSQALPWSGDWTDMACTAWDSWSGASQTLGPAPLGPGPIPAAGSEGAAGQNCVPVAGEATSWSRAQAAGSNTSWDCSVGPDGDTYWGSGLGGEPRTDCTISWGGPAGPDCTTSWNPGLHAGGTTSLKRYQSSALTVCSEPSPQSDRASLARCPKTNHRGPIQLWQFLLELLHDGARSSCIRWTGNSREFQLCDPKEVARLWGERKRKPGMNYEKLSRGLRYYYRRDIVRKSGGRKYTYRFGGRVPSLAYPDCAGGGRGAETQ
# In short: as §1
# [17] = target: T11, ELF3 (Homo sapiens, UniProt P78545 1-371); settings: protein: recombinant; tags: N-terminal GST; dsDNA, one strand shown
# T11 sequence: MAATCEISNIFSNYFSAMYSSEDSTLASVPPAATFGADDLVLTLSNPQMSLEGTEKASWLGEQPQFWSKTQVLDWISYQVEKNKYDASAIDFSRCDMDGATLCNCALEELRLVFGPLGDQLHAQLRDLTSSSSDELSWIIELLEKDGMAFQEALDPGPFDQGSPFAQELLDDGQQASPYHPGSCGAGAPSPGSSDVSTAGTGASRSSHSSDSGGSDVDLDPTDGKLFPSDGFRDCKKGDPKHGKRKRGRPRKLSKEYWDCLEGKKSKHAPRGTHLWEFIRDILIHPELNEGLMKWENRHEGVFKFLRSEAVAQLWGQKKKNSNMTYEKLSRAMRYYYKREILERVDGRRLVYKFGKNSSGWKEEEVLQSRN
# In short: as §1
# [18] = target: CRX (Homo sapiens, UniProt O43186 1-299); settings: protein: recombinant; tags: N-terminal GST; dsDNA, one strand shown
# In short: as §1
# [19] = target: ETV1 (Homo sapiens, UniProt P50549 1-477); settings: protein: recombinant; tags: N-terminal GST; dsDNA, one strand shown
# In short: as §1
# ELF4, sequence (Q99607 whole entry): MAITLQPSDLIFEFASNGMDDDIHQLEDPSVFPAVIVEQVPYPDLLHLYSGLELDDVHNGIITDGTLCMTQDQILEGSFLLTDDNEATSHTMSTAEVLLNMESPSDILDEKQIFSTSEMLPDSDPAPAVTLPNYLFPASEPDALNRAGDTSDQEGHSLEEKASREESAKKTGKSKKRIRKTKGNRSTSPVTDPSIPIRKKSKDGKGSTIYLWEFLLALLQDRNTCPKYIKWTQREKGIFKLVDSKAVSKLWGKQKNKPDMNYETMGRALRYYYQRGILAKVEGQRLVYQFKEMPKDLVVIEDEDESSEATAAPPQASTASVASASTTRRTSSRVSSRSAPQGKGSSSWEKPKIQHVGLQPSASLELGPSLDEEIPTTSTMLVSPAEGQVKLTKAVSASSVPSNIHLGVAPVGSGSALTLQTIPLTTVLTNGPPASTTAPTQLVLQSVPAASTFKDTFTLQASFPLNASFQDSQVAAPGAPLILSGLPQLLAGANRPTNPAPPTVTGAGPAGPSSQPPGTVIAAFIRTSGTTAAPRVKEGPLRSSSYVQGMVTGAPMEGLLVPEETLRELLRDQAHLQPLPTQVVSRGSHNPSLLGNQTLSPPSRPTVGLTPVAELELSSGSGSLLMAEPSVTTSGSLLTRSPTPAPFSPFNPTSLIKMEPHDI
# HSF1, sequence (Q00613 whole entry): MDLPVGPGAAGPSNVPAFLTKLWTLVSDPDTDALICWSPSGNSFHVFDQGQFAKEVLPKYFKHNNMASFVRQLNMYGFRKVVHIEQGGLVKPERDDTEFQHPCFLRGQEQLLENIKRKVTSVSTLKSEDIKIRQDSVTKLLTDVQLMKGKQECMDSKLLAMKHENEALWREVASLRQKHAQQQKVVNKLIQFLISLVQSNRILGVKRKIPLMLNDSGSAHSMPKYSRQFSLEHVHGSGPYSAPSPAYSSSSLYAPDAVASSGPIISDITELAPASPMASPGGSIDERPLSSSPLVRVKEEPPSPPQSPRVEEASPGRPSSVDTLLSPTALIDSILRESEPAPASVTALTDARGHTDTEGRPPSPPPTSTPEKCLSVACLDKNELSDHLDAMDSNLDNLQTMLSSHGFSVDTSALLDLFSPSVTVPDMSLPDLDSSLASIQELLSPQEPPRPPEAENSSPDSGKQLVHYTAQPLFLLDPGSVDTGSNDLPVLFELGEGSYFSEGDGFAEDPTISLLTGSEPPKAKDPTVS
# ETV5, sequence (P41161 whole entry): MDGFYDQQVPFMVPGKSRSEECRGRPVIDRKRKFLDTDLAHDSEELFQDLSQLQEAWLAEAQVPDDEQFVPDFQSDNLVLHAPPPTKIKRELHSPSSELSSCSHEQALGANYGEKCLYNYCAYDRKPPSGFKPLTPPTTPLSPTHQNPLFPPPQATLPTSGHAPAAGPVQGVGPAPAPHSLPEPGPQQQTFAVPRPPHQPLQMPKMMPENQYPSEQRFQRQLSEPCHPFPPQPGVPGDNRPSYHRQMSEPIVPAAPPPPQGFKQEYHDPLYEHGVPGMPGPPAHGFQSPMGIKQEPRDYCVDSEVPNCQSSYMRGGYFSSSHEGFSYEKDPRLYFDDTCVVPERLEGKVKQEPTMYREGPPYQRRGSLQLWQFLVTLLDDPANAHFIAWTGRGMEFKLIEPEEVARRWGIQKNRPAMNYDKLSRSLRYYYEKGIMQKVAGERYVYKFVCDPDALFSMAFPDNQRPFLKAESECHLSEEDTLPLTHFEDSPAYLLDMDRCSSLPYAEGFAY
# CRX, sequence (O43186 whole entry): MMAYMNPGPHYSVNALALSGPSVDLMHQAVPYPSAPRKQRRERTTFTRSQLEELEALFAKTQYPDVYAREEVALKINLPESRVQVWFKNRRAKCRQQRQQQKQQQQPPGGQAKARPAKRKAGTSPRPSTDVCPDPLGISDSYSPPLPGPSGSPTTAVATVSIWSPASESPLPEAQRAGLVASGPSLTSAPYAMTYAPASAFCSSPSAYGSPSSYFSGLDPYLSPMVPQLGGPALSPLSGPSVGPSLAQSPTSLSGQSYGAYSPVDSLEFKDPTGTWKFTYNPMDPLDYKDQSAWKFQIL
# ETV1, sequence (P50549 whole entry): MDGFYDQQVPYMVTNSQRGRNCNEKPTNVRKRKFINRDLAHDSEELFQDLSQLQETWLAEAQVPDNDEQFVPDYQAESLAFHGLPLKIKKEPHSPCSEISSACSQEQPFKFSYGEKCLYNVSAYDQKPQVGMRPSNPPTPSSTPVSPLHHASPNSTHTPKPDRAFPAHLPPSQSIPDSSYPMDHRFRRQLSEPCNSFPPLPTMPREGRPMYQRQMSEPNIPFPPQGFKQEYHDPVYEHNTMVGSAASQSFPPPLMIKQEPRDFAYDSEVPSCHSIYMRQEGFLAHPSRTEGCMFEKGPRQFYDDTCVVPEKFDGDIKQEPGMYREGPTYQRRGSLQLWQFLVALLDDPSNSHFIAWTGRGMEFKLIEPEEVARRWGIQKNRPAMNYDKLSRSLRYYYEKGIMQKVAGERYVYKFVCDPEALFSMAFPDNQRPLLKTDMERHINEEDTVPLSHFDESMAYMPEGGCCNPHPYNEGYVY
# ELF1, sequence (P32519 whole entry): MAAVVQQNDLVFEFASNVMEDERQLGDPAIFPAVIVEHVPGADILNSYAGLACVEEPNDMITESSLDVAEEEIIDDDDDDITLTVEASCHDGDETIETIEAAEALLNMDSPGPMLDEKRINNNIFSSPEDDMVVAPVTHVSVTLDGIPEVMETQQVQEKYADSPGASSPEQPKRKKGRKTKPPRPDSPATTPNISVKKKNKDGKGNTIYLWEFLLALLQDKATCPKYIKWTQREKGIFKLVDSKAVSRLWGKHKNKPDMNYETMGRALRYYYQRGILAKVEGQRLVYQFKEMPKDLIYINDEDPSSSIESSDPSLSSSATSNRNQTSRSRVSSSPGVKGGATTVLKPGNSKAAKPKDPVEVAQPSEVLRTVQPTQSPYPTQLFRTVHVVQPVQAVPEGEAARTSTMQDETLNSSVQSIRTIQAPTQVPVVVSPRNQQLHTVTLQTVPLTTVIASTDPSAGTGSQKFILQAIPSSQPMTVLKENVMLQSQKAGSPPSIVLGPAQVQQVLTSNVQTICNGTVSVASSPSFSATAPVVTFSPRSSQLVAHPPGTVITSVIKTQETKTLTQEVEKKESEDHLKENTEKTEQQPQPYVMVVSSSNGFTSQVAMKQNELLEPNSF
# SPIB, sequence (Q01892 whole entry): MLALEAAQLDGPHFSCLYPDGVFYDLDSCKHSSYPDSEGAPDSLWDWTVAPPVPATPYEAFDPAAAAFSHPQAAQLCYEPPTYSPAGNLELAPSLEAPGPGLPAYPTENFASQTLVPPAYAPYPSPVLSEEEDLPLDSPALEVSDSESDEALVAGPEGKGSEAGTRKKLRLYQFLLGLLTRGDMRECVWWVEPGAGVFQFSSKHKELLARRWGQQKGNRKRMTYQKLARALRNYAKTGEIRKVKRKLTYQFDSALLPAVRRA
sequence,measurement,setting,value
AGTATT,binding signal,[1],"1.12 fold enrichment (6-mer frequency, TF over GST control)"
same,binding signal,[2],"1.19 fold enrichment (6-mer frequency, TF over GST control)"
same,binding signal,[3],"1.1 fold enrichment (6-mer frequency, TF over GST control)"
same,binding signal,[4],"1.2 fold enrichment (6-mer frequency, TF over GST control)"
same,binding signal,[5],"1.14 fold enrichment (6-mer frequency, TF over GST control)"
same,binding signal,[6],"1.15 fold enrichment (6-mer frequency, TF over GST control)"
same,binding signal,[7],"1.1 fold enrichment (6-mer frequency, TF over GST control)"
same,binding signal,[8],"1.17 fold enrichment (6-mer frequency, TF over GST control)"
same,binding signal,[9],"1.14 fold enrichment (6-mer frequency, TF over GST control)"
same,binding signal,[10],"1.14 fold enrichment (6-mer frequency, TF over GST control)"
same,binding signal,[11],"1.2 fold enrichment (6-mer frequency, TF over GST control)"
same,binding signal,[12],"1.35 fold enrichment (6-mer frequency, TF over GST control)"
same,binding signal,[13],"1.22 fold enrichment (6-mer frequency, TF over GST control)"
same,binding signal,[14],"1.16 fold enrichment (6-mer frequency, TF over GST control)"
same,binding signal,[15],"1.17 fold enrichment (6-mer frequency, TF over GST control)"
same,binding signal,[16],"1.07 fold enrichment (6-mer frequency, TF over GST control)"
same,binding signal,[17],"1.17 fold enrichment (6-mer frequency, TF over GST control)"
same,binding signal,[18],"1.57 fold enrichment (6-mer frequency, TF over GST control)"
same,binding signal,[19],"1.19 fold enrichment (6-mer frequency, TF over GST control)"
